# Shiga toxin inh – blocks Shiga toxin action in Vero cells; hit rate 9.2% among 290,000; Vero cells, Shiga toxin protein synthesis inhibition reporter; inhibition, % at 38.7 µM; in the data active = inhibition mostly above about 28%, no sharp cut-off; inactive = mostly below about 43%; note: 0% is about no effect
# Pf growth 96h – inhibits malaria parasite growth, 96 h; hit rate 6.9% among 320,000; P. falciparum luciferase reporter growth, 96 h; Potency, µM (highest dose often 28.7 µM), for inactives: at the highest dose activity change, negative = inhibition, actives largely listed as inhibitors; note: potency is the fitted concentration of half-maximal effect; % is set by controls: 0 for no effect and ±100 for the full control effect
#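 Parasite growth measured via integrated firefly luciferase reporter in P. falciparum. Infected erythrocytes at 2% hematocrit, 0.05% parasitemia final were treated 96 hours at 37 C under 5% CO2, and luminescence was read.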
# CHX counter – affects cycloheximide protein synthesis inhibition readout, counter-screen; cell reporter, cycloheximide protein synthesis inhibition counterscreen; max response, %; hit rate 12% among 300,000; AID 2314; in the data active = max response mostly above about 13%, no sharp cut-off; inactive = mostly below about 14%; note: read at 38.3 µM for the half of the compounds with a filed dose; 0% is about no effect
# SARS PLP yeast – SARS-CoV PLP inhibition in yeast; hit rate 0.19% among 330,000; S. cerevisiae expressing SARS-CoV PLpro, growth rescue; Potency, µM (doses to about 32.9 µM), inactives show at the highest dose activity, positive = growth rescue, actives largely listed as activators; calls by dose curve; note: potency is the fitted concentration of half-maximal effect; 0% is about no effect; nearly all actives have a fitted effect of over 55% in size
# Pf growth 48h – inhibits P. falciparum growth in the first generation, 48 h; P. falciparum luciferase growth in erythrocytes, 48 h; Potency, µM (doses to about 28.7 µM), inactives show top-dose activity change, negative = inhibition, most hits filed as inhibitors; hit rate 5.9% among 310,000; note: potency is the fitted concentration of half-maximal effect; % is set by controls: 0 for no effect and ±100 for the full control effect
#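 Here the parasites carry a stable luciferase gene and grow inside erythrocytes in Albumax-based RPMI medium with compound for one erythrocytic cycle. Activity is scored as loss of luminescent signal.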
# AMA1-RON2 inh – AMA1-RON2 (P. falciparum) interaction inhibition; hit rate 0.2% among 360,000; Potency, µM (titrated, usually from 58.2 µM), without a hit: top-dose activity change, negative = inhibition, hits mostly inhibitors; AlphaScreen AMA1-biotinylated RON2 peptide binding;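 note: potency is the fitted concentration of half-maximal effect; 0% = vehicle wells and -100% = peptide control; nearly all actives have a fitted effect of over 45% in size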
#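 AMA1 (3D7) with his tag at 25 nM final met compounds first, then biotinylated RON2 peptide at 25 nM; detection used donor plus acceptor beads, 10 µg/mL apiece, read by AlphaScreen after 30 min at room temperature.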
# An asterisk follows results filed as active; ? = inconclusive; nt = no result given; [ ] = remark or other dose. An excerpt weighted towards active compounds, which were near 19% of everything screened. Unless noted, calls come from the whole dose curve; as a rule, active = well fitted curve in the direction sought with a large enough effect; inconclusive = small, poorly fitted or top-dose-only effect, or another doubt; inactive = no such curve, though single readings can be large; an effect the other way counts as inactive or inconclusive.
SMILES,Shiga toxin inh,Pf growth 96h,CHX counter,SARS PLP yeast,Pf growth 48h,AMA1-RON2 inh
CCCCCCCCCCCCCCCCOCCOCCOCCOCCOCCOCCOCCOCCOCCOCCOCCOCCOCCOCCOCCOCCOCCOCCOCCOCCO,nt,6.7µM*,nt,nt,13µM*,nt
O=C(Nc1ccn(Cc2ccccc2F)n1)c1ccc(COc2cccc(Br)c2)cc1,71*,?,54*,-6%,nt,5%
CCc1ccc(NS(=O)(=O)c2ccc3[nH]cc(C(=O)N4CCc5ccccc54)c(=O)c3c2)cc1,25*,?,35*,-18%,88%,-2%[11.6 µM]
Cc1cccc(OCC(O)Cn2c(=N)n(Cc3ccccc3)c3ccccc32)c1 (stereo not given),-15,5.2µM*,-4,-1%,5.9µM*,-15%
O=C(NN=C1CCCC1)c1cc(Br)ccc1O,43,?,23*,-3%,28%,55%
Cc1cc(C(=O)N/N=C/c2c(C)[nH]n(-c3ccccc3)c2=O)n[nH]1,-7,?,9,28%,12%,-40%
Cc1ccc2nsnc2c1S(=O)(=O)N(Cc1cc2cccc(C)c2[nH]c1=O)CC1CCCO1 (stereo not given),-5,nt,-2,-4%,17%,-5%
O=S(=O)(N/N=C1/CC(c2ccccc2)Oc2ccccc21)c1ccc(Br)cc1 (stereo not given),25,19%,28*,-14%,nt,8%
CCC(/C=N/NC(=O)CCCCC(=O)N/N=C/C(CC)CC)CC,-6,13%,7,18%,-7%,14%
CCOC(=O)CC(=O)Nc1cc(Cl)ccc1O,-7,12µM*,5,-8%,15%,7%
Cc1ccc(N=c2c([N+](=O)[O-])nn(-c3ccc4c(c3)OCCO4)n2O)c(Cl)c1,89*,-9%,35*,1%,163%,nt
CC(=O)Nc1cccc(Oc2cnc3ccccc3n2)c1,46*,83%,17*,-1%,77%,-4%
Cc1cccc(C2c3[nH]c4ccccc4c3CCN2Cc2cnn(-c3ccc(F)cc3)c2)n1 (stereo not given),-9,22%,-1,-1%,10µM*,-6%
CCOC(=O)COc1cc(Br)c(/C=N/Nc2ccccc2)cc1OC,-7,10µM*,-1,-3%,8.3µM*,10%
CCOC(=O)c1nnn(-c2ccccc2)c1C,29,26%,16,-14%,23%,4%
O=C1CCCN1CCCN=c1c([N+](=O)[O-])nn(-c2ccc(Cl)cc2)n1O,29,23%,13,-1%,?,1%
CCOC(=O)c1cc(C)n(Cc2ccc(OCC)c(OC)c2)c1C,17,nt,8,-4%,1.7µM*,-24%
O=C(c1ccc(C(=O)N2CCCCCC2)cc1)N1CCCCCC1,26,?,-2,26%,11%,-8%
COc1cccc(CN2CCN(C(=O)c3ccc(-c4ccccc4)cc3)CC2)c1OC,-8,2.9µM*,0,-1%,-23%,-26%
Cc1cc(C)c(S(=O)(=O)N(C)CC(=O)NCc2ccncc2)c(C)c1,-23,42%,-2,0%,37%,-5%
N#C/C(=C\Nc1ccc2cn[nH]c2c1)c1nc(-c2ccccc2)cs1,-20,?,-2,1%,?,-5%
COc1cc(OC)cc(C(=O)O/N=C(\N)c2cccc(C)c2)c1,44,7%,13,0%,?,34%
Cc1sc2nc3c(C(=O)N4CCCC4)cc(C(=O)c4ccccc4O)cn3c(=O)c2c1C,17,?,0,0%,13µM*,10%
COc1cccc(NC(=O)Nc2ccc3nsnc3c2)c1,97*,-63%,31*,-16%,-12%,3%
Cc1cc(C)cc(NC(=O)Nc2ccc3ccccc3n2)c1,10,34%,-2,1%,18%,11%
SMILES,Shiga toxin inh,Pf growth 96h,CHX counter,SARS PLP yeast,Pf growth 48h,AMA1-RON2 inh
COCc1ccc(C(=O)N2CCCC(Nc3ccc(C(C)C)cc3)C2)o1 (stereo not given),2,10%,-2,7%,?,-6%
CC(C)NC(=O)c1onc(CSc2ccc(F)cc2)c1C(=O)NC(C)C,nt,9.3µM*,nt,-1%,4.7µM*,4%
Cc1nc2ccccc2nc(C)c1=NOCC(=O)N(c1ccccc1)C(C)C,116*,?,61*,-1%,0%,-13%
CC1=Nc2ccccc2/C1=C\c1nc(-c2ccccc2)oc1O,-7,-16%,0,-30%,nt,-11%
COc1ccc(CC(=O)Nc2nc3ccc(F)cc3s2)cc1S(=O)(=O)N1CCOCC1,70*,6.6µM*,40*,-2%,?,-20%
COc1ccc(-c2nn(-c3ccccc3)cc2C(=O)OCC(=O)c2ccc(C)c([N+](=O)[O-])c2)cc1,-13,?,-1,1%,10µM*,-3%
Cc1cnc(=O)[nH]c1SCc1cccc([N+](=O)[O-])c1,-3,14%,-2,1%,2%,-16%
Nc1nccc(/C=C/c2ccc(Cl)cc2)n1,72*,106%,44*,-2%,241%,9%
CC(C)c1nc(CNC(=O)CC2C(=O)NCCN2Cc2ccccc2)cs1 (stereo not given),nt,nt,nt,nt,nt,25%
O=C(NCCc1csc(-c2ccc(Cl)cc2)n1)c1ccco1,-2,9%,22,-12%,-1%,-3%
C#CCOCCOCCOCCNc1nc(N2CCN(C(=O)[C@H]([C@@H](C)O)n3cc(CCCCN)nn3)CC2)nc(N2CCN(C(=O)[C@H](C)n3cc(CCCN=C(N)N)nn3)CC2)n1,-7,?,7,-7%,3%,-5%
Clc1cc2nc(-c3cccnc3Cl)[nH]c2cc1Cl,105*,146%,29*,1%,96%,2%
O=C(/C=C/c1ccco1)NCc1ccc(F)cc1,20,?,19*,-1%,55%,-5%
CN(C)c1oc(-c2ccccc2Cl)nc1P(=O)(c1ccccc1)c1ccccc1,-14,12µM*,-4,-1%,nt,-8%
O=C1[C@H]2[C@@H](c3ccc(F)cc3)N3C(=O)N(c4ccccc4)C(=O)[C@@]3(Cc3ccc(Cl)cc3)[C@H]2C(=O)N1C1CCCCC1,18,?,-1,-4%,?,7%
Cc1ccc(C(=O)C[n+]2ccccc2)cc1,36*,16%,25*,-1%,44%,-1%
Cc1ccc(CNC(=O)C2CC(c3cccc([N+](=O)[O-])c3)=NO2)o1 (stereo not given),64*,10%,33*,-10%,18%,3%
CC(=O)Nc1ccc(C(=O)CN2C(=O)CSC2=O)cc1,-3,?,-1,-5%,2%,6%
CCOC(=O)COc1cc(=O)n(CC)c2ccccc12,38,8.3µM*,-2,-1%,17%,14%
COc1ccc(OCC(O)CN(C2CCCCC2)C2CCCCC2)cc1 (stereo not given),-2,5.9µM*,1,-8%,?,-11%
CC(C)(C)c1ccc(-c2nc3n(c(=O)c2C#N)CCS3)cc1,21,?,13,1%,13%,-5%
Cc1ccccc1Nc1nc(N)nc(CN(C)c2ccccc2)n1,49,nt,18,-1%,-16%,-16%
COc1ccc(CC(=O)Nc2nnc(C)s2)cc1,-25,nt,-3,1%,7%,7%
O=C(/C=C/Nc1ccccc1)c1ccc(Cl)cc1Cl,98*,271%,42*,-4%,257%,-1%
OC(COc1ccc2c(c1)CCC2)Cn1cnc2ccccc21 (stereo not given),74*,29%,23,-4%,10µM*,-1%

# From PubChem
